The text below walks through data of PubChem BioAssay (NCATS).

A short description of experiment [1]: qHTS profiling of the MIPE4 collection as inhibitors of Plasmodium falciparum (3D7) proliferation (AID 743344).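 Note: scaled between DMSO vehicle wells and 0.29 µM artemisinin as full inhibition.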 To be noted: P. falciparum 3D7 in erythrocytes, SYBR Green DNA fluorescence, 72 h; at 28.5 µM unless noted. In a few lines:
(§1)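 Erythrocytes infected with P. falciparum (0.3% parasitemia, 2.5% hematocrit) incubated with compounds 72 h at 37 C, 5% CO2. Lysis with saponin/Triton buffer containing SYBR Green I, overnight at room temperature in the dark; DNA fluorescence (485/535 nm) normalised to 0.29 uM artemisinin and DMSO.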
A general note: Quantitative high-throughput screening tests each substance at several concentrations.

Experiment [2] can be described thus: qHTS profiling of the MIPE4 collection as inhibitors of Plasmodium falciparum (DD2) proliferation (AID 743345). To be noted: P. falciparum Dd2 in erythrocytes, SYBR Green DNA, 72 h; at 28.5 µM unless noted. In a few lines: as §1
Experiment [3] can be described thus: qHTS profiling of the MIPE4 collection as inhibitors of Plasmodium falciparum (DD2) proliferation (Rep 2) (AID 743346). To be noted: P. falciparum Dd2 in erythrocytes, SYBR Green DNA, 72 h; at 28.5 µM unless noted. In a few lines: as §1
Experiment [4] is described as follows: qHTS profiling of the MIPE4 collection as inhibitors of Plasmodium falciparum (HB3) proliferation (AID 743347).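 Note: plate controls were DMSO vehicle wells for no effect and artemisinin wells for full effect.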 The following applies: P. falciparum HB3 in erythrocytes, SYBR Green DNA, 72 h; at 28.5 µM unless noted. Summed up:
as §1

Experiment [5] is described as follows: High-throughput drug toxicity screening in the BPDCN cell line Gen2.2 (AID 1224824).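 Note: cells exposed to compounds for 48 h before reading.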 To be noted: Gen2.2 BPDCN cells; at 45.8 µM (top of the series) unless noted. Summed up: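 Gen2.2 cells, 500 per well in phenol red-free RPMI with 10% FBS, exposed to compounds 48 h at 37 C, 5% CO2; viability by CellTiter-Glo luminescence. Percent activity scaled to DMSO (100%) and 9.2 uM bortezomib final (0%).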

The nature of experiment [6]: High-throughput drug toxicity screening in the BPDCN cell line Cal-1 (AID 1224825). To be noted: Cal-1 BPDCN cell viability, qHTS; at 45.8 µM (top of the series) unless noted. Summed up:
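Exponentially growing Cal-1 cells, 500 per well in phenol red-free RPMI with 10% FBS, were exposed to compounds for 48 h at 37 °C, 5% CO2. Viability was read by CellTiter-Glo luminescence and normalised to DMSO (100%) and 9.2 uM bortezomib (0%).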

Experiment [7] in a line: qHTS assay for measurement of the activity of small molecule inhibitors on Zika virus induced Caspase-3 activity in human astrocytoma cells (AID 1224859; active = well fitted inhibition curve with a large enough effect;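 note: plate controls were ZIKV-infected untreated cells for no effect and uninfected cells for full effect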). In a few lines: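 Luminescent caspase-3/7 read-out (30 min reagent, room temperature) in human SNB-19 cells infected 6 h with ZIKV (2 FFU/cell) after 1 h compound pre-incubation; Data were normalised to uninfected and infected wells.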

A short description of experiment [8]: qHTS Screen of the MIPE 4.0 Collection Against Ewings Sarcoma (RDES) (AID 1259252; active = well fitted inhibition curve with a large enough effect; note: nearly all actives have a fitted effect of over 35% in size; note: potency is the fitted concentration of half-maximal effect). In a few lines: (§2)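 Measured: ATP luminescence (CellTiter-Glo) 10 min after reagent addition, following 48 h drug treatment. Relative luciferase units converted to percent activity, with no-cell wells as full and DMSO wells as zero inhibition.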
Experiment [9] is described as follows: qHTS Screen of the MIPE 4.0 Collection Against Ewings Sarcoma (TC71) (AID 1259253; active = well fitted inhibition curve with a large enough effect; note: nearly all actives have a fitted effect of over 40% in size; note: potency is the fitted concentration of half-maximal effect). In a few lines:
as §2

Experiment [10] is described as follows: qHTS Screen of the MIPE 4.0 Collection Against Ewings Sarcoma (EW8) (AID 1259255; active = well fitted inhibition curve with a large enough effect;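 note: 100% = DMSO-treated cells and 0% = medium-only wells without cells; nearly all actives have a fitted effect of over 35% in size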). Summed up:
as §2

Experiment [11] is described as follows: qHTS assay for measurement of the activity of small molecule inhibitors on Zika virus induced Caspase-3 activity in human iPSC derived neural progenitor cells (hNPCs) (AID 1224857; active = well fitted inhibition curve with a large enough effect; note: % of control where 0% means no effect; nearly all actives have a fitted effect of over 65% in size). Summed up: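 Percent inhibition of virus-induced caspase-3/7 luminescence (Caspase-Glo), scaled between uninfected cells and Zika-infected cells. hNPCs received compound 1 hr before ZIKV at 2 FFU/cell, with 6 hours infection at 37 C.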

Records with an inconclusive call do not appear. Active and inactive are the calls of the source. Unless noted, the rule behind the calls is not given here.

`CN(C)c1cc(NC(=O)CNC(C)(C)C)c(O)c2c1C[C@@H]1C[C@H]3[C@H](N(C)C)C(=O)C(C(N)=O)=C(O)[C@@]3(O)C(=O)C1=C2O` registered a parasite growth, % of DMSO control in [1] of 83%. The same molecule showed a parasite growth remaining, % of DMSO control (lower = more inhibition) in [2] of 90.5%. For the same molecule, the parasite growth, % of control (lower = inhibition) in experiment [3] was 106%. In addition, in experiment [4], the growth, % of control turned out to be 98.7%. Besides, in experiment [5], the cell viability, % of control (lower = more cytotoxic) came out at 142%. In [6], this molecule had a viability (% of control) of 97.2%. The Potency result in [7], in experiment [8], in [9] and in experiment [10] was “inactive” throughout.

In [1], `NC(=O)c1cccc(-c2cc(Nc3ccc(OC(F)(F)F)cc3)ncn2)c1` gave a parasite growth, % of DMSO control of 12.3%. This molecule also gave a parasite growth remaining, % of DMSO control (lower = more inhibition) in [2] of 63.7%. In addition, in [4], the growth, % of control came out at 8.8%. The cell viability, % of control (lower = more cytotoxic) in [5] worked out at 370%. The viability (% of control) in [6] is 77.2%. Moreover, the Potency result in [11] is “inactive”.

In [1], `CO[C@H]1C[C@@H]2CC[C@@H](C)[C@@](O)(O2)C(=O)C(=O)N2CCCC[C@@H]2C(=O)O[C@H]([C@@H](C)C[C@@H]2CC[C@H](O)[C@H](OC)C2)CC(=O)[C@H](C)C=C(C)[C@@H](O)[C@@H](OC)C(=O)[C@H](C)C[C@H](C)C=CC=CC=C1C` returned a parasite growth, % of DMSO control of 5.33%. In experiment [2], this molecule came in with a parasite growth remaining, % of DMSO control (lower = more inhibition) of 9.31%. The parasite growth, % of control (lower = inhibition) in experiment [3] amounted to 7.75%. The same molecule registered a growth, % of control in [4] of 6.63%. Besides, the cell viability, % of control (lower = more cytotoxic) in experiment [5] is 5.13%. Also, in experiment [6], the viability (% of control) came to 2.54%. Moreover, the Potency entry in experiment [11] is “inactive”.

For the molecule `CC[C@]1(O)C[C@@H]2CN(CCc3c([nH]c4ccccc34)[C@@](C(=O)OC)(c3cc4c(cc3OC)N(C=O)[C@@H]3C45CCN4CC=C[C@](CC)([C@H]45)[C@@H](OC(C)=O)[C@]3(O)C(=O)OC)C2)C1` (stereo partly specified), the parasite growth, % of DMSO control in experiment [1] came out at 5.87%. Further, in [2], the parasite growth remaining, % of DMSO control (lower = more inhibition) is 10.2%. Besides, in [3], the parasite growth, % of control (lower = inhibition) amounted to 16.2%. In experiment [4], this molecule had a growth, % of control of 3.8%. Moreover, in experiment [5], the cell viability, % of control (lower = more cytotoxic) amounted to 15%. This molecule registered a viability (% of control) in [6] of 51.8%. Besides, the Potency entry in experiment [7] was “inactive”. Besides, the Potency was 16.6 µM (active) in experiment [8] and 20.9 µM (active) in experiment [9].

Turning to `CC(C)OC(=O)CCCC=CC[C@@H]1[C@H](C=C[C@@H](O)COc2cccc(C(F)(F)F)c2)[C@H](O)C[C@@H]1O`, in experiment [1], the parasite growth, % of DMSO control is 23.8%. The parasite growth remaining, % of DMSO control (lower = more inhibition) in [2] came to 76.3%. The parasite growth, % of control (lower = inhibition) in [3] was found to be 33.1%. Further, the growth, % of control in experiment [4] was found to be 15.8%. The cell viability, % of control (lower = more cytotoxic) in [5] was 286%. In addition, the viability (% of control) in experiment [6] stood at 63.7%. The Potency entry in [7] and in experiment [8] was “inactive” throughout. Moreover, the Potency in experiment [9] was 16.6 µM (active).
